Screening results deposited in PubChem by The Scripps Research Institute Molecular Screening Center.
A selection: hits, their analogues and other compounds. The true share with any hit is near 4.1%.
PRMT1 FP inh: blocks human protein arginine methyltransferase 1; Q99873; recombinant PRMT1, activity-based probe fluorescence polarization; inhibition, % at 2.79 µM; 1.3% of 370,000 active;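 active = inhibition above about 21% made by adding two undisclosed values, limit read from the data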
ABHD5 PLIN5 PPI: blocks binding of human ABHD5 to perilipin-5. Q00G26+Q8WTS1. Split G. princeps luciferase complementation, luminescence, 4 h. inhibition, % at 4 µM. 0.78% of 360,000 active. AID 602281;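 active = inhibition above the mean inhibition across every tested compound plus 3 SD, cut at about 22% in these data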;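 note: 0% = DMSO only wells and the 100% control is not disclosed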
MBD2 inh: inhibitors of human MBD2 binding to methylated oligonucleotide | TR-FRET | Q9UBB5 | AID 686964 | inhibition, % at 4.4 µM | 0.31% of 370,000 active; in the data active = inhibition above about 13%
Target sequence (Q9UBB5 whole entry, looked up): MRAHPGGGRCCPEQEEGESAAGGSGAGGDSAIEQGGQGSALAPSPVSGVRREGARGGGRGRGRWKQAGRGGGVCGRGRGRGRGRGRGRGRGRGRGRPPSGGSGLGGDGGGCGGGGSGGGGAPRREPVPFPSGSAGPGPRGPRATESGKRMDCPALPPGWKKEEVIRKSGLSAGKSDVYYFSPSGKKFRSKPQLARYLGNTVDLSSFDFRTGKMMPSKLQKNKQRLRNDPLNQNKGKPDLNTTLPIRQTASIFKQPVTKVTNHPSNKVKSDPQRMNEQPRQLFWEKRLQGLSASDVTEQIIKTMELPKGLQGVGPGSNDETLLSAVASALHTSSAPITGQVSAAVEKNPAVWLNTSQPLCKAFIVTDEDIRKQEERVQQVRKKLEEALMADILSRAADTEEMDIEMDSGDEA
LEDGF integ inh: blocks HIV-1 LEDGF/p75-dependent DNA integration. inhibition, % at 3.7 µM. 0.64% of 370,000 active. AID 743269. TR-FRET IN-LEDGF/p75 DNA integration, Eu/Cy5;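 active = inhibition above the screen-wide mean plus 3 SD, cut at about 13% in these data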;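 note: signal is the Cy5 over europium emission ratio at 671 and 618 nm; 0% = plate median of compound wells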
rCAG RNA binder: molecules binding r(CAG) RNA repeats | AID 651821 | 1.3% of 370,000 active | inhibition, % at 3 µM | r(CAG) RNA repeat, TO-PRO-1 dye displacement fluorescence;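 active = inhibition above the plate cutoff, the mean of all test compounds on that plate plus 3 SD, cut at about 35% in these data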;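 note: 0% = DMSO alone and 100% = 100 µM mitoxantrone as full dye displacement; higher means more dye released from RNA so lower well fluorescence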
UHRF1 binding: human UHRF1 methylated DNA binding inhibitors; Q96T88; UHRF1 binding to methylated oligo, TR-FRET; inhibition, % at 4.4 µM; 0.75% of 370,000 active; AID 687016;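 note: UHRF1 SRA domain binding a hemimethylated CpG hairpin DNA probe; 0% = median of test compound wells and 100% = reference inhibitor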
UHRF1 DNA bind: counter-screen for MBD2 inhibitors: human UHRF1 methylated DNA binding inhibitors; UHRF1 binding to methylated oligonucleotide, TR-FRET; shares compounds with MBD2 inh; 25% of 1,000 active; inhibition, % at 4.4 µM;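 note: UHRF1 SRA domain binding a labeled hemimethylated CpG hairpin DNA; 0% = vehicle only and 100% = reference inhibitor with vehicle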
MBD2 confirm: confirmation of human MBD2-DBD methylated oligonucleotide binding inhibitors; inhibition, % at 4.4 µM; shares compounds with MBD2 inh; TR-FRET MBD2-DBD binding to methylated oligonucleotide; 26% of 1,000 active; in the data active = inhibition above about 14%
IN multimer up: activates HIV-1 integrase multimerization in LEDGF counter-screen; shares compounds with LEDGF integ inh; TR-FRET HIV-1 integrase multimerization, biochemical; activation, % at 7.7 µM; 17% of 2,000 active; in the data active = activation above about 8.9%
TRFRET interf: optically interferes with TR-FRET readout in LEDGF counter-screen | inhibition, % at 7.7 µM | AID 1053135 | TR-FRET optical interference counterscreen, HIV-1 IN multimerization | shares compounds with LEDGF integ inh | 2,000 tested, under 10 active;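 active = inhibition above the mean over all tested compounds plus 3 SD, which no compound reached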;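 note: 0% = integrase with antibodies and DMSO and 100% = antibodies without integrase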
IN-LEDGF confirm: LEDGF/p75-dependent HIV-1 integration inhibition, confirmation; shares compounds with LEDGF integ inh; TR-FRET LEDGF/p75-dependent HIV-1 integration, biochemical; 36% of 2,000 active; inhibition, % at 3.7 µM; in the data active = inhibition above about 14%
Numbers without * were called inactive; . = not tested or not shown. Cut-off read from the data, not from the text of the source, unless noted: active = inhibition above about 21%; inactive = the rest.

SMILES	PRMT1 FP inh	ABHD5 PLIN5 PPI	MBD2 inh	LEDGF integ inh	rCAG RNA binder	UHRF1 binding	IN multimer up	TRFRET interf	IN-LEDGF confirm	others
COc1cc(NC(=O)Cn2c(=O)n(CC3CCCO3)c(=O)c3ccccc32)cc(OC)c1 (centres undefined)	-2.7	-4.3	7.8	-1.2	3.3	1.2	.	.	.
Cc1onc(-c2ccccc2Cl)c1C(=O)NCc1ccco1	12.9	10.0	25.8*	44.0*	18.8	41.3*	10.0*	-50.5	30.5*	UHRF1 DNA bind=18.7;MBD2 confirm=14.0*
Nc1nc2c(ncn2[C@@H]2O[C@H](C(=O)N[C@@H](Cc3ccccc3)C(=O)NCC3CCCCC3)[C@@H](O)[C@H]2O)c(=O)[nH]1	-1.1	.	0.2	-4.2	9.7	0.9	.	.	.
CC(=O)Oc1cccc(/C=c2\sc3nc(-c4ccco4)nn3c2=O)c1	1.8	8.3	-7.4	1.4	7.5	3.3	.	.	.
COc1ccccc1OCC(O)CNCc1ccc2c(c1)OCO2 (centres undefined)	5.4	0.8	17.7*	-0.7	-3.6	0.3	.	.	.	UHRF1 DNA bind=8.0;MBD2 confirm=4.8
O=C1c2ccccc2NC(c2ccccc2)N1CCCN1CCOCC1 (centres undefined)	-2.0	-2.1	-2.2	3.0	-4.5	1.0	.	.	.
CCC1CCCCN1C(=O)CCS(=O)(=O)c1ccccc1 (centres undefined)	-0.1	-5.2	-0.7	-0.4	-3.7	2.0	.	.	.
COc1ccc([C@H]2OC(=O)C[C@H]2C(=O)N2CCCCC2)cc1OC	6.6	.	0.3	1.1	-0.9	-2.7	.	.	.
COc1ccc(Cn2c(=O)[nH]c3cc(OC)c(OC)cc3c2=O)cc1	8.1	4.8	16.6*	0.7	-2.9	31.1*	.	.	.	UHRF1 DNA bind=5.5;MBD2 confirm=2.9
CN(C(=O)C=Cc1ccccc1)c1ccccc1	-1.0	-2.1	24.3*	-0.6	-1.0	1.7	.	.	.	UHRF1 DNA bind=4.8;MBD2 confirm=0.9
Cc1ccc(/C=C/C(=O)NCc2ccco2)o1	12.6	.	13.7*	37.3*	12.9	53.5*	13.1*	-65.9	60.3*	UHRF1 DNA bind=48.1*;MBD2 confirm=17.1*
CN1OC[C@@H]2CN3C(=Nc4cc(C(F)(F)F)cc(C(F)(F)F)c4)Sc4ccccc4[C@@H]3C[C@@H]21	3.8	.	-0.4	-2.9	2.2	0.2	.	.	.
Cc1nnc(N/N=C/c2cc([N+](=O)[O-])c(N3CCC(C)CC3)cc2N2CCC(C)CC2)n1N	3.5	-21.1	-6.1	51.6*	4.7	2.6	1.5	-5.5	-2.1
C=C(C)C(=O)Nc1cccc(C2=NOC3(C2)C[C@H](C(N)=O)N(C(=O)/C=C/C)C3)c1 (some centres undefined)	-1.1	1.9	46.1*	25.5*	12.0	82.4*	19.0*	-95.9	34.0*	UHRF1 DNA bind=72.9*;MBD2 confirm=48.1*
CC(C(=O)O)N1C(=O)/C(=C/c2cccn2C)SC1=S (centres undefined)	-8.1	-0.2	-18.5	0.2	0.0	-18.0	.	.	.
COc1ccc(-c2cc(=O)[nH][nH]2)cc1OC	14.5	-59.8	15.9*	41.6*	6.0	17.2	0.8	-2.8	6.8	UHRF1 DNA bind=2.7;MBD2 confirm=-0.2
